Measured values: ChEMBL document CHEMBL2218924, “A broad activity screen in support of a chemogenomic map for kinase signalling research and drug discovery” (Biochem J, 2013)

Legend:
[1] = biological target: Protein kinase C eta type (Homo sapiens) (UniProt P24723); settings: at 1 µM
[2] = biological target: Protein kinase C eta type (Homo sapiens) (UniProt P24723); settings: at 10 µM
[3] = biological target: T1, Serine/threonine-protein kinase D1 (Homo sapiens) (UniProt Q15139); settings: at 1 µM
T1 sequence (whole entry): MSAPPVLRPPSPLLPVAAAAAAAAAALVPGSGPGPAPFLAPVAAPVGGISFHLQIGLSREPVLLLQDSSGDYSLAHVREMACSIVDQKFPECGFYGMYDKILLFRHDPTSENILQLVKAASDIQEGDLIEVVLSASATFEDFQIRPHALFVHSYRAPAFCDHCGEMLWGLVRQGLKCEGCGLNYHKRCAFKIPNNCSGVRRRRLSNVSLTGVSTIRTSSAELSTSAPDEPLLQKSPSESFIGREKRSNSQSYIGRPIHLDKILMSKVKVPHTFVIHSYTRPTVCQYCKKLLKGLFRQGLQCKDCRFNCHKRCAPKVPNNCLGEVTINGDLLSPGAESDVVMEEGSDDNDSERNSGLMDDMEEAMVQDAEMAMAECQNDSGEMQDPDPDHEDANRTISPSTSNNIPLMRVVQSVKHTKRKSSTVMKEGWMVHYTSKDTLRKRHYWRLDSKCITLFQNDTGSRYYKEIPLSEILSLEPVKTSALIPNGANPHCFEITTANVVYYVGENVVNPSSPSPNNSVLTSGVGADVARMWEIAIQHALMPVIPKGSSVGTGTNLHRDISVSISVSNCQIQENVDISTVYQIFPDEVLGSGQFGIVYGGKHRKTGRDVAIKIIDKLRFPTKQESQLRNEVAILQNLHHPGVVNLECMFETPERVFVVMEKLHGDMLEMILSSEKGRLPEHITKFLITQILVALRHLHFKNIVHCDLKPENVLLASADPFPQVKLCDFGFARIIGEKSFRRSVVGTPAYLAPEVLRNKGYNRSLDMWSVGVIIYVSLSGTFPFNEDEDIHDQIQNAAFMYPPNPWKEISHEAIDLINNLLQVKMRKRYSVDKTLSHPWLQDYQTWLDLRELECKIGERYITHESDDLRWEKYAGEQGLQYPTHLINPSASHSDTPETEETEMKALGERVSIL

[4] = biological target: T1, Serine/threonine-protein kinase D1 (Homo sapiens); settings: at 10 µM
[5] = biological target: Protein kinase C theta type (Homo sapiens) (UniProt Q04759); settings: at 1 µM
[6] = biological target: Protein kinase C theta type (Homo sapiens) (UniProt Q04759); settings: at 10 µM
[7] = biological target: T2, Protein kinase C iota type (Homo sapiens) (UniProt P41743); settings: at 1 µM
T2 sequence (whole entry): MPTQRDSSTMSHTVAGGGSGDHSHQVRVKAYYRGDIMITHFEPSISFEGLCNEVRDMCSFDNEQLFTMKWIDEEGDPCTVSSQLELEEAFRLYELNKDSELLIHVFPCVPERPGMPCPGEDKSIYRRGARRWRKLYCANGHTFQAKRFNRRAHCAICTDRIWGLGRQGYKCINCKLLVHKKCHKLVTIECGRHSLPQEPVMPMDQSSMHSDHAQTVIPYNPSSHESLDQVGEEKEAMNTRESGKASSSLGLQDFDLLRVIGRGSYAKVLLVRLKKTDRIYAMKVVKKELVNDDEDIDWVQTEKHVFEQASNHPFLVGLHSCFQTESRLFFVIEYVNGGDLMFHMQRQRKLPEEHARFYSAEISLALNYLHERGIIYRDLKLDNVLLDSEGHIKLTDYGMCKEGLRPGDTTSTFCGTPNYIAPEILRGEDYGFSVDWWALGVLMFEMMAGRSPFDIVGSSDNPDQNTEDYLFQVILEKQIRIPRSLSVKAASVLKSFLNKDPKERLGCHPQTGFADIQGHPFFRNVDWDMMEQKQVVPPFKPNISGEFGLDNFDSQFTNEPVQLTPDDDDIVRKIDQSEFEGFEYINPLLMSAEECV

[8] = biological target: T3, Serine/threonine-protein kinase D2 (Homo sapiens) (UniProt Q9BZL6); settings: at 1 µM
T3 sequence (whole entry): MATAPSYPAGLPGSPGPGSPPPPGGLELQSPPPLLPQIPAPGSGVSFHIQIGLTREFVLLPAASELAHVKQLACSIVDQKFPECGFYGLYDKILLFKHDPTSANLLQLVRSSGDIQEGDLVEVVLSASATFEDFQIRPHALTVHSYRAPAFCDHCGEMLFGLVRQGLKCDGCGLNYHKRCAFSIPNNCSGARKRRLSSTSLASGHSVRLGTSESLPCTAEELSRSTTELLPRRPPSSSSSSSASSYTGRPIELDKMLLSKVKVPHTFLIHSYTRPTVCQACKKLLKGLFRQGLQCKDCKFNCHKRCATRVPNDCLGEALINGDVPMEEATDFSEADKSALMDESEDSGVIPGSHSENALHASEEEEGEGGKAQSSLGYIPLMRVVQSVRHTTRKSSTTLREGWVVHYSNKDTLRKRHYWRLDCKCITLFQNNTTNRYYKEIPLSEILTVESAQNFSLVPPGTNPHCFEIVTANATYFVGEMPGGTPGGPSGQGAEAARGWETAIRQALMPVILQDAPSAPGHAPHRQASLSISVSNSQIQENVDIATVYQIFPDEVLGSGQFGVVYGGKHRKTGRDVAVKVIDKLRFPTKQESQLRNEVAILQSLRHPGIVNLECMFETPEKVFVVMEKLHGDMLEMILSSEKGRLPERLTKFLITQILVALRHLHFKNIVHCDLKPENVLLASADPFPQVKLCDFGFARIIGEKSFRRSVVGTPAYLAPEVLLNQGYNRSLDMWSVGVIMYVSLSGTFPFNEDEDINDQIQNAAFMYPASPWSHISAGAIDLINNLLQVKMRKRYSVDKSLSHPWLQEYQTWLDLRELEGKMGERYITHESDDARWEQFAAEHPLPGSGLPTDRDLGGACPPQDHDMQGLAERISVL

[9] = biological target: T2, Protein kinase C iota type (Homo sapiens); settings: at 10 µM
[10] = biological target: T3, Serine/threonine-protein kinase D2 (Homo sapiens); settings: at 10 µM

Protein kinase C theta type (Homo sapiens), sequence (Q04759 whole entry, looked up): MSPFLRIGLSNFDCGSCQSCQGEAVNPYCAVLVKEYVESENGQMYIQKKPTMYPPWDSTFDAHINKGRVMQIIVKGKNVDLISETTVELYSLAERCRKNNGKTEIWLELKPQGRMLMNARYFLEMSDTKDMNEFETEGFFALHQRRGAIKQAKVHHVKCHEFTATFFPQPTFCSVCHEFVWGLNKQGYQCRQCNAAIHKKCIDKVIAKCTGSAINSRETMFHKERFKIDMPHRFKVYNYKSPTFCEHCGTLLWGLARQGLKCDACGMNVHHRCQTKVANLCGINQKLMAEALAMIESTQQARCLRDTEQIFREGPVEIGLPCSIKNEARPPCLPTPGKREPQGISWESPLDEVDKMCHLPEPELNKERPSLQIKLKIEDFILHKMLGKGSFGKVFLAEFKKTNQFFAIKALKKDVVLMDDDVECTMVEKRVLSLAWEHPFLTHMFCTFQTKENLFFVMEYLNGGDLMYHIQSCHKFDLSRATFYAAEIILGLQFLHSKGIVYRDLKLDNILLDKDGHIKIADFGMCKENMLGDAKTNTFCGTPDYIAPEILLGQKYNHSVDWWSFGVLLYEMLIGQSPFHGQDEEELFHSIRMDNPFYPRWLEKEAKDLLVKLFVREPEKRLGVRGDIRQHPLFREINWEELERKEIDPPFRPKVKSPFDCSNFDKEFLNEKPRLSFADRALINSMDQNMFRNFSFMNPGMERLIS
Protein kinase C eta type (Homo sapiens), sequence (P24723 whole entry): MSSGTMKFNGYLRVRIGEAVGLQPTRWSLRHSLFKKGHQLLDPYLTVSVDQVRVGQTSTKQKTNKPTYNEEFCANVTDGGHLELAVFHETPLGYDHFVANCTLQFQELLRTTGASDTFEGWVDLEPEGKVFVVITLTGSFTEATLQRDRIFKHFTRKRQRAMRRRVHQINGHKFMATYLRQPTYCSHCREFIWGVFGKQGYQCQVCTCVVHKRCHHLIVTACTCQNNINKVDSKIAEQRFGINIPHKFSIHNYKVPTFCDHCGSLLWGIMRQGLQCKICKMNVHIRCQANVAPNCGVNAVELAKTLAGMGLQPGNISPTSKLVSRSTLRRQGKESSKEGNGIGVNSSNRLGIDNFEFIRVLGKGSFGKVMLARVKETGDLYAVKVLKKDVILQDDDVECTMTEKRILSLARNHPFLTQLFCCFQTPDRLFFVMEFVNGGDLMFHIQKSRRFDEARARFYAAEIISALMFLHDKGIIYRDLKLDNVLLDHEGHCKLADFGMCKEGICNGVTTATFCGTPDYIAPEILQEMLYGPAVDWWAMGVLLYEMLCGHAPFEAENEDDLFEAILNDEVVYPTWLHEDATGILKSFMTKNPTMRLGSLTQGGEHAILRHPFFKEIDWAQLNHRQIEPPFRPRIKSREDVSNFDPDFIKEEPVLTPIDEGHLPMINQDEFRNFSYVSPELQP

Row | Structure (SMILES) | residual activity [1] [%] | residual activity [2] [%] | residual activity [3] [%] | residual activity [4] [%] | residual activity [5] [%] | residual activity [6] [%] | residual activity [7] | residual activity [8] [%] | residual activity [9] [%] | residual activity [10] [%]
1 | Cn1c2ccccc2c2c3c(c4c5ccccc5n(CCC#N)c4c21)CNC3=O | 72 | 60 | 5 | 12 | – | – | – | – | – | –
2 | CCCC(=O)Oc1ccc2[nH]c(C(=O)c3cc4ccccc4[nH]3)cc2c1 | 102 | 81 | 101 | 103 | 92 | 75 | 99% (inactive) | 99 | – | –
3 | Nc1ncnc2[nH]nc(Nc3ccc(F)cc3)c12 | 110 | 104 | 81 | 64 | 107 | 92 | 113% (inactive) | 106 | 109 | –
4 | Nc1n[nH]c2nc3ccccc3nc12 | 89 | 68 | 83 | 69 | – | 85 | – | – | – | 87
5 | COc1cc2c(cc1OC)-c1n[nH]c(Nc3cccc(F)c3)c1C2 | 102 | 70 | 78 | – | – | 81 | – | 107 | – | 104
6 | CCCCc1c(-c2ccc(O)cc2)[nH]c2nccnc12 | 96 | 77 | 83 | 59 | – | – | – | – | 83 | –
7 | O=C1C(Cl)=C(N2C(=O)CCC2=O)C(=O)c2ccccc21 | 68 | 24 | 72 | 76 | 92 | 85 | 118% (inactive) | 99 | 55 | 100
8 | O=C(O)/C=C/c1cc(Br)c(Br)c(Br)c1Br | 100 | 79 | 109 | 64 | 100 | 90 | 96% (inactive) | 102 | 100 | 97
9 | CSc1nc(-c2ccc(F)cc2)c(-c2ccnc(NC(C)c3ccccc3)c2)[nH]1 (centres undefined) | 87 | 73 | 97 | 44 | 101 | 72 | – | – | 99 | 94
10 | Nc1ncnc2c1c(-c1ccc(Oc3ccccc3)cc1)cn2C1CCCC1 | 95 | 67 | – | – | 94 | 109 | 87% (inactive) | 93 | 76 | 95
11 | O=S(=O)(NCCNC/C=C/c1ccc(Br)cc1)c1cccc2cnccc12 | 66 | 15 | – | 20 | 61 | 17 | – | – | – | –
12 | O=C1NC(=O)C(c2c[nH]c3ccccc23)=C1c1c[nH]c2ccccc12 | 68 | 17 | – | 71 | 5 | 2 | 116% (inactive) | – | 79 | –
13 | CC(C)c1nn(-c2c(Cl)cccc2Cl)c2nc(Cc3ccc(OCCO)cc3)[nH]c(=O)c12 | 92 | 91 | – | 95 | 90 | 80 | 99% (inactive) | 95 | 102 | 91
14 | NC(=O)Nc1sc(-c2ccc(F)cc2)cc1C(N)=O | 74 | 60 | 58 | 29 | 83 | 50 | 109% (inactive) | 100 | 107 | 64
15 | O=C1Cc2c([nH]c3ccc(Br)cc23)-c2ccccc2N1 | 72 | 94 | 99 | 80 | 49 | 31 | – | – | – | –
16 | O=c1cc(N2CCOCC2)oc2c1ccc1ccccc12 | 94 | 79 | 77 | 79 | 94 | 105 | 85% (inactive) | 100 | 97 | 94
17 | COc1cc2nccc(Oc3ccc(NC(=O)Nc4cc(C)on4)c(Cl)c3)c2cc1OC | 96 | 79 | – | – | 100 | 98 | – | – | – | –
18 | O=S(=O)(c1cccc2cnccc12)N1CCCNCC1 | 80 | 26 | 84 | 20 | – | 67 | – | 100 | – | –
19 | O=C1NC(=O)C(c2cn(CCCn3ccnc3)c3ccccc23)=C1Nc1ccccc1 | 15 | 2 | – | – | 3 | 2 | – | – | – | –
20 | O=C1Nc2ccc(Cl)cc2/C1=C/c1cc(Cl)c(O)c(Cl)c1 | 95 | 79 | – | – | 99 | 76 | 85% (inactive) | 98 | 83 | 56
21 | CC(C)(C)n1nc(Cc2cccc3ccccc23)c2c(N)ncnc21 | 77 | 86 | 22 | – | 98 | 92 | 115% (inactive) | 80 | 82 | 24
22 | Cn1sc(=O)n(Cc2ccccc2)c1=O | 79 | 17 | 90 | 64 | 89 | 85 | 87% (inactive) | 99 | 19 | 93
23 | O=C1NC(=O)c2c1c1c3ccccc3[nH]c1n1cncc21 | 85 | 81 | 41 | 25 | 71 | – | 102% (inactive) | 90 | 52 | 42
24 | O=c1cc(N2CCNCC2)oc2c(-c3ccccc3)cccc12 | 99 | 82 | 96 | 90 | 102 | 94 | 93% (inactive) | 102 | 71 | –
25 | COc1ccc2c(c1)c(C1=C(c3c[nH]c4ccccc34)C(=O)NC1=O)cn2CCCN(C)C | 10 | 2 | 108 | 58 | 3 | 1 | – | 98 | 62 | 102
26 | CC(C)[C@H](CO)Nc1nc(Nc2cc(N)cc(Cl)c2)c2ncn(C(C)C)c2n1 | 97 | 99 | 99 | 81 | 77 | 23 | – | 96 | 89 | 99
27 | COc1cc2nccc(Oc3ccc(NC(=S)NC(=O)c4ccccc4C)cc3)c2cc1OC | 98 | 71 | 87 | 89 | 89 | 97 | 88% (inactive) | – | 82 | –
28 | COc1cc2ncnc(Nc3cccc(Cl)c3)c2cc1OC | 110 | 108 | 110 | 73 | 105 | 101 | – | – | – | –
29 | O=C(c1ccccc1)c1ccc(N2CCOCC2)cc1O | 116 | 83 | 95 | – | – | – | 78% (inactive) | 96 | 73 | 100
30 | Nc1ncnc2c1cnn2-c1ccccc1 | 102 | 76 | 92 | – | – | – | 102% (inactive) | – | 98 | –
